This note sets out measurements from ChEMBL document CHEMBL3988442, “University of Dundee, Small-Polar-MMV Screening Library” (2021).

Out of some 48,000 compounds screened, about 13,000 (27%) showed an effect of 50% or more. This is one part of the list.

The subject of the test is Wolbachia pipientis. As to the kind of experiment: Anti-Wolbachia Cell-Based Screen. It counts as functional. On the set-up: scale not given: in the data most compounds retested in dose-response had high values. The following applies: 5 µM.
For the molecule `Cn1cc(CCNC(=O)NCc2nnc3n2CCC3)cn1`, the “Percent Effect” value is listed as -8.052%. For `CC(C)CN1CCC2(Cc3ccccc3NC2=O)C1` (configuration not stated), the “Percent Effect” value is on record as 2.79%. For the molecule `Cc1nn(C)c(C)c1C1CCCN1Cc1cccc(C(=O)N(C)C)c1` (configuration not stated), the “Percent Effect” value is -5.304%. Turning to `CS(=O)(=O)N1CCc2[nH]nc(Cc3cccs3)c2C1`, the “Percent Effect” value worked out at 98.95%. With `O=C1c2ncccc2C(CCO)N1Cc1ccccc1` (configuration not stated) the figure was 101.3%. With `Cc1nc(CN2CCC(C(=O)N(C)C3CCC(C)CC3)CC2)cs1` (configuration not stated) the figure was -8.684%; with `Cc1ccccc1-c1noc(CNc2ccc(F)cc2OCCO)n1`, 17.52%; with `CCc1noc(CS(=O)(=O)C(C)c2nc(C3CC3)no2)n1` (configuration not stated), -17.73%. Turning to `O=C(NCCCNC(=O)c1ccc(F)cc1F)c1cccc(O)c1`, the “Percent Effect” value came to 113.1%. With `COC(=O)[C@H](C)NC(=O)Cc1c(C)nc2cc(=O)[nH]n2c1C` the figure was -6.844%; with `CN1CCC2(CCN(c3ncc(F)cn3)CC2)C1=O.O=C(O)C(F)(F)F`, 5.555%; with `CCN1C[C@@H]2CN(C(=O)c3cccn3C)C[C@@H]2C1=O`, -32.3%. `CCC(NCCn1cccn1)C(=O)Nc1cc(C)on1` (configuration not stated): the “Percent Effect” value is recorded as -12.89%. In the case of `Cc1cc(CNC(=O)C2CCCCN2C(=O)OC(C)(C)C)no1` (configuration not stated) it was 8.299%; in that of `CNC(=O)C(C)CN(C)C(=O)Nc1cc(-n2cccc2)ccc1F` (configuration not stated), 4.281%. On to `Cc1n[nH]c(C)c1-c1cc(-c2cc[nH]c2)nc(N)c1C#N`, for which the “Percent Effect” value worked out at 123.5%.

Take `CC(C)c1nccn1CCCNC(=O)c1ccc(-c2cncnc2)nc1`: the “Percent Effect” value is -0.1776%. With `CCn1c(C2CCNCC2)nn(CCn2cncn2)c1=O` the figure was 89.88%; with `COc1cc2c(cc1CNC(=O)C(C)n1ccnc1C(C)C)CCC2` (configuration not stated), -11.78%; with `Cn1nc(COCC2CC2)c2c1CCN(C(=O)c1ccno1)C2`, 2.608%. For the molecule `CCC(O)CN(Cc1cccc(C(=O)N(C)C)c1)c1ccccc1` (configuration not stated), the “Percent Effect” value is listed as 6.575%.

For `Cc1nonc1CN(C)c1nc(-c2ccco2)nc2c1CCN(C)CC2`, the “Percent Effect” value was 97.89%. In the case of `N#CCCN(Cc1ccco1)C(=O)CCCNC(=O)c1ccccc1` it was 3.869%; in that of `CN(C)CCOCC1CN(C(=O)c2ccnnc2)Cc2ccnn2C1.O=C(O)C(F)(F)F.O=C(O)C(F)(F)F` (configuration not stated), 5.316%; in that of `COC(=O)c1cccc(S(=O)(=O)Nc2ccc(F)c(C(N)=O)c2)c1`, -1.482%. With `CC(C)c1ccc(S(=O)(=O)NC2(CC(N)=O)CCC2)cc1` the figure was -1.072%; with `Cc1cnn(-c2cccc(N3CCN(c4cc(C)nc(C)n4)CC3)n2)c1`, 4.719%. With `COCC(=O)NCc1cc(=O)n2c(n1)CN(Cc1ccco1)CCC2` the figure was 106.6%; with `Cn1cc(CCNC(=O)N2CCCc3c(F)cccc32)cn1`, -24.48%.

Take `Cn1ccc(C(=O)N2CCOC3(COCCN(CC4CC4)C3)C2)n1.O=C(O)C(F)(F)F` (configuration not stated): the “Percent Effect” value was found to be 108.5%. With `Cn1cc(CN2CCCC23CCN(C(=O)c2cccn2C)CC3)cn1.O=C(O)C(F)(F)F` the figure was -11.73%; with `COc1ncccc1CNC(=O)Nc1ccc(N(C)C)nc1`, 102.4%. With `COCCN1CCO[C@@H]2CN(C(=O)c3ccc4[nH]ccc4c3)CC[C@@H]2C1` the figure was -49.46%; with `Cc1nn(C)c(C)c1C1CCCN1CCCC#N` (configuration not stated), 2.05%; with `OCC(O)CSCc1ccc(Cl)cc1Cl` (configuration not stated), -1.817%. In the case of `Cc1cc(C)n(CC2CCCN2CCCS(=O)(=O)N(C)C)n1` (configuration not stated) it was -14.18%; in that of `COC1CCN(C(=O)Cn2nc(C)cc2C)CC1`, -14.02%; in that of `CC(C)(C)CC(=O)Nc1ncn(CC(=O)NCc2ccccc2)n1`, 0.2654%.

Take `Cl.c1ccc(-c2ccc(C3CNCCO3)nc2)cc1` (configuration not stated): the “Percent Effect” value is -0.3347%.

In the case of `CCn1c(CN(C)C(=O)c2ccc(OC)nc2)nc2ccccc21`, the “Percent Effect” value is listed as -6.401%.

For `CCN(C(C)=O)c1nc(CN2CCCC2Cn2cncn2)cs1` (configuration not stated), the “Percent Effect” value came to 93.1%. In the case of `COc1cccn(CC(=O)N(C)CCOc2cc(C)cc(C)c2)c1=O` it was -7.697%; in that of `CC1CN(c2ccc(CNC(=O)NCc3ccoc3)cn2)CCO1` (configuration not stated), 4.131%. On to `Cc1cccc(N2CCN(C(=O)CN3CCN(CCO)CC3)CC2)c1`, for which the “Percent Effect” value is recorded as -11.5%.

On to `Cc1cc(C)n(CC(C)CNC(=O)NCc2ccco2)n1` (configuration not stated), for which the “Percent Effect” value is given as 7.726%.

As to `COc1ccc2c(c1)CN(CC(=O)NC1CCCC1)CC2`, the “Percent Effect” value came to 115.8%. With `O=C(NC1CCCN(c2ccc(OC(F)F)cc2)C1)c1cnccn1` (configuration not stated) the figure was -2.478%; with `O=C(c1cnc(-c2cnccn2)s1)N1CCCC(n2cccn2)C1` (configuration not stated), 90.03%; with `Cc1cc(CNC(=O)c2ccc(F)c(COCC3CC3)c2)no1`, 7.35%. In the case of `COc1cc(C(C)=O)ccc1OCCNCc1ccco1.Cl`, the “Percent Effect” value is on record as -30.68%. `Cc1cc(C(=O)Nc2ccc(N3CCCC3)cn2)ccc1-n1cncn1`: the “Percent Effect” value was -6.985%. In the case of `CN1CCOC(CNCCc2ccccn2)C1` (configuration not stated) it was -2.338%; in that of `COc1ccc(-n2cnc(Cl)c2CO)cc1`, 99.78%. Turning to `CNS(=O)(=O)c1cccc(CNC(=O)c2c(C)nn(C)c2C)c1`, the “Percent Effect” value is recorded as -2.541%. In the case of `CCn1nc(C)c2ccn(CC(=O)NCCN3CCCCC3)c(=O)c21` it was 109.9%.

Regarding `CSC(CNS(=O)(=O)c1cnn(C)c1)c1cccc(Cl)c1` (configuration not stated), the “Percent Effect” value came to -0.2397%.

For the molecule `O=C(Nc1nncs1)c1ccc(-n2cnnn2)cc1`, the “Percent Effect” value is -0.9565%.

For `Cn1cnnc1S(=O)(=O)Cc1cc(Cl)c2c(c1)OCCO2`, the “Percent Effect” value is recorded as -9.232%. For `CN(Cc1ccc2c(c1)OCCO2)c1ncc(S(N)(=O)=O)s1`, the “Percent Effect” value is on record as -17.53%.

`O=S(=O)(c1cccc(Cl)c1)N1CCCC(Cn2cncn2)C1` (configuration not stated): the “Percent Effect” value is recorded as -2.672%. In the case of `CC(=O)N1CCN(C(=O)CN2CCN(c3cccc(C)c3)CC2)CC1` it was 4.87%; in that of `CN(Cc1cccnc1)CC1CN(C(N)=O)Cc2nccn2C1` (configuration not stated), -13.65%.

Take `Cc1ccc(C)c2c1NC(=O)C2CC(=O)O` (configuration not stated): the “Percent Effect” value was 5.742%. With `COc1cc(CNC(=O)NCc2c(C)cc(C)[nH]c2=O)ccc1C`, the “Percent Effect” value is 1.509%. Turning to `N#CC(NC(=O)CCC1CCC1)c1cnn(-c2ccccc2)c1` (configuration not stated), the “Percent Effect” value is recorded as 1.369%. In the case of `CN(Cc1noc2c1CCCC2)C(=O)Cn1c(=O)cnc2ccccc21` it was 5.556%; in that of `Cc1cnn(C2CN(Cc3nnc(Cc4ccccc4)o3)C2)c1`, -8.725%. For the molecule `CC(C)n1ncc2c1NC(=O)CC21C(=O)Nc2c(Cl)cc(Cl)cc21` (configuration not stated), the “Percent Effect” value is given as -10.03%. With `O=C(O)C(F)(F)F.O=C(O)C(F)(F)F.O=C(O)C(F)(F)F.O=C(O)C(F)(F)F.c1ccc(CN2CCc3c(COCc4ccncc4)cncc3C2)nc1` the figure was 100.9%. With `Cn1cc(-c2nc(CNCCn3cccn3)cs2)cn1` the figure was 1.057%. With `CCOCc1nc2c(c(N(C)Cc3nonc3C)n1)CCNCC2` the figure was 2.534%. For `Cn1ccnc1C(=O)N1CCC2(CCN2CC2CC2)C1.O=C(O)C(F)(F)F` (configuration not stated), the “Percent Effect” value is -29.26%. With `Cc1cc2n(n1)CC(CNCCNC(=O)c1ccc(F)cc1)CN2` (configuration not stated) the figure was -2.749%. In the case of `NC(=O)Cn1nc(-c2ccccc2F)ccc1=O` it was 144.8%; in that of `CCc1cnc(C)nc1N1CCN(C(N)=O)CC1`, -3.33%. In the case of `O=C(c1ccoc1)N1CCc2ncc(Cn3cccn3)n2CC1` it was 85.84%; in that of `O=C(CN1CCCC1c1nc2cc(F)ccc2[nH]1)NCc1ccccn1` (configuration not stated), -7.361%. For `CCOCCN1CCN(Cc2nc(C)no2)CC1CC` (configuration not stated), the “Percent Effect” value was -13.77%. In the case of `Cc1csc2c(C3CCCN(C(=O)Cn4cncn4)C3)nc(C)n12` (configuration not stated), the “Percent Effect” value is recorded as 83.22%.

With `CN(C)C(=O)CNC(CC(F)(F)F)c1ccc(F)cc1` (configuration not stated), the “Percent Effect” value is -7.138%. In the case of `O=C(C1CC(=O)N(C2CC2)C1)N1CCN(CCn2cccc2)CC1` (configuration not stated) it was -24.19%; in that of `CCN(CC)C(CNCc1ccc(OC)c(F)c1)c1ccco1` (configuration not stated), 3.453%; in that of `CNC(=O)CCc1cc(C)nc(C2CCN(C(=O)CN(C)C)CC2)c1`, 154.4%.

`CC(C)CC(O)C1CCN(C(=O)c2ccc(C(F)(F)F)nc2O)CC1` (configuration not stated): the “Percent Effect” value is reported as -33.24%. As for `CCn1cc(N2Cc3nc(N4CCOCC4)ncc3C2=O)cn1`, the “Percent Effect” value is on record as 28.99%.

Take `O=C1NCC(C(=O)Nc2ncc(Cc3cccc(F)c3)s2)N1` (configuration not stated): the “Percent Effect” value amounted to 100.2%. In the case of `CO[C@H]1C[C@@H](O)C12CCN(C(=O)CCSCc1ccc(F)cc1)CC2` it was 11.02%; in that of `COc1ccc(Br)cc1CCC(=O)N1CCCC1`, -8.693%. Consider `CCOCCCNC(=O)c1cn(CC)nc1C`, for which the “Percent Effect” value is listed as 9.774%. Consider `Cc1cc(C(=O)N2CCc3nc(N4CCOCC4)nc(C)c3C2)c(C)o1.O=CO`, for which the “Percent Effect” value was 94.45%. As to `Cc1nnc2n1CCN(C(C)c1nnc(-c3cccs3)o1)C2` (configuration not stated), the “Percent Effect” value is on record as 4.366%. With `CC[C@@H]1N(Cc2ccc(C)o2)CCC[C@]12CCC(=O)N2CCOC.O=C(O)C(F)(F)F` the figure was 120.4%; with `O=C(c1ccc2c(c1)OCO2)N1CCC(Nc2cccnn2)CC1`, 90.41%.

For `CC(C)CN(CC(O)c1ccccc1)C(=O)Nc1nccs1` (configuration not stated), the “Percent Effect” value came out at 92.63%. With `COc1ccccc1CNC(=O)N1CCCC(NS(C)(=O)=O)C1` (configuration not stated) the figure was 10.46%; with `COc1cc(C(=O)N(Cc2cnn(C)c2)C(C)C)ccc1C`, 113.7%; with `CCC1CN(CC(=O)N2CCCC2)CCN1CCOC` (configuration not stated), 124%. In the case of `COCc1c(Br)cccc1NC(=O)N(C)CCO` it was -0.915%; in that of `CC1CS(=O)(=O)CCN1Cc1ccccc1N(C)C` (configuration not stated), -2.207%. For `CCCc1nnc([C@H]2CCN(Cc3ncc[nH]3)C2)o1`, the “Percent Effect” value is on record as 2.62%.

For `CCOC(=O)C1CCCN(c2ccc(-c3nc(C)no3)cn2)C1` (configuration not stated), the “Percent Effect” value came out at -3.256%. In the case of `CC(C)c1nc(C2CCCN2C(=O)c2ccc(N(C)C)nn2)no1` (configuration not stated) it was 2.138%.
